# Data: PubChem BioAssay AID1626 (SRMLSC, 2009)
# In all, about 220,000 compounds went through this assay and about 2,000 (0.91%) were called active. Inconclusive results (about 2%) are left out. A selection follows. Results with a measured potency or affinity are listed apart. A number with no mark means an inactive call. Cut-off read from the data, not from the text of the source: inconclusive = inhibition above about 80% without an active follow-up result; inactive = below that; test concentration not stated here.
# Assay: M. tuberculosis H37Rv growth inhibitors, H37Rv strain (AID 1626);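 note: bacteria incubated seven days before Alamar blue readout; 0% = bacteria only wells and 100% = bacteria with antibiotic wells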
# Settings: hits give high values, concentration not given here
row,SMILES,inhibition
1,CCc1ccc(C2C3=C(CC(C)(C)CC3=O)OC3=C2C(=O)CC(C)(C)C3)cc1,-1.37%
2,O=c1[nH]c(/C=C\c2cccnc2)c([N+](=O)[O-])c(=O)[nH]1,-10.6%
3,C/C=C/C(=O)OCC(=O)Nc1nc2ccc(C)cc2s1,-7.77%
4,COc1cccc(C(=O)NNC(=O)C2CC(C)=C(C)CC2C(=O)O)c1 (configuration not stated),-6.84%
5,O=C(NC1CCSC1=O)c1ccc(Oc2ccc(F)cc2)nc1 (configuration not stated),0.17%
6,CCCn1nc2cc(C(=O)NCC34CC5CC(CC(C5)C3)C4)ccc2c1OCC,5.26%
7,COc1ccc(Br)cc1CNC(=O)C1CCN(S(=O)(=O)N2CCCC2)CC1,-4.95%
8,COc1ccccc1N=Nc1[nH]c2ccc(C)cc2c1O,9.9%
9,Cc1ccc(NCc2ccc(O)c3ncccc23)cc1C,9.65%
10,CCS(=O)(=O)c1ccc(OC)c(N=Nc2ccc(O)c3ncccc23)c1,4.79%
11,Oc1ccc(N=Nc2ccc3c(c2)OCCO3)c2ncccc12,41%
12,Cc1ccccc1NCc1ccc(O)c2ncccc12,5.07%
13,Cc1ccc(S(=O)(=O)Nc2ccc(O)c3ncccc23)cc1,-2.86%
14,Cc1cccnc1NCc1ccc(O)c2ncccc12,-8.13%
15,CCS(=O)(=O)c1ccc(N=Nc2ccc(O)c3ncccc23)c(OC)c1,-3.16%
16,Cc1ccc(-c2nc(C=Nc3cccc(C)c3)c(O)o2)cc1,1.48%
17,CCn1c(SCC(=O)Nc2cc(C)on2)nnc1-c1c[nH]c2ccccc12,-1%
18,CSc1ccccc1NC(=O)COC(=O)c1ccccc1Cc1ccccc1,7.08%
19,N#CC1=C2N=C(N)c3ccccc3N2C2=C(C(=O)CCC2)C1c1ccc(Cl)cc1 (configuration not stated),-9.07%
20,Cc1ccc(C(=O)Nc2ccc(N3CCN(S(C)(=O)=O)CC3)cc2)cc1C,-8.49%
21,C=CCOc1ccc(/C=C2\C(=N)N3N=C(S(=O)(=O)CC)SC3=NC2=O)cc1OC,-2.08%
22,O=C(c1ccco1)N1CCN(CCCCN2C(=O)c3ccccc3C2=O)CC1,-5.13%
23,CC1CN(C(=O)c2cc(F)c(F)cc2Cl)CC(C)O1 (configuration not stated),-4.24%

row,SMILES,inhibition
1,Fc1ccc(C(OCCN2CCCC2)c2ccc(Br)cc2)cc1 (configuration not stated),11.1%
2,c1ccc(C(OCCN2CCNCC2)c2ccccc2)cc1,-7.41%
3,Clc1ccccc1CN1CCN(CCCc2ccccc2)CC1,6.37%
4,Fc1ccc(C(OCCN2CCCC2)c2ccc(F)cc2)cc1,3.27%
5,COc1ccc(C(C)=O)cc1COC(=O)C(CO)NS(=O)(=O)c1ccc(Br)cc1 (configuration not stated),7.85%
6,Cc1ccc(C(=O)N2CCN(c3cc4c(cc3[N+](=O)[O-])n(C)c(=O)n4C)CC2)cc1,-9.29%
7,CC(C)Sc1nc2c(c(=O)[nH]c(=O)n2C)n1Cc1ccc(Cl)cc1,11.2%
8,O=c1c2ccccc2c(-c2ccccc2)nn1-c1ccccc1,8.6%
9,CC(C)NC(=O)C(=O)NC1CCCCCC1,-2.43%
10,O=[N+]([O-])c1ccc(N/N=C/c2cn(-c3ccccc3)nc2-c2ccccc2)cc1,30.5%
11,COc1ccc(/C=N/NC(=O)c2c([N+](=O)[O-])c(C)nn2C)cc1,1.88%
12,CS(=O)(=O)c1ccc2nc(NC(=O)c3ccc(NS(=O)(=O)c4cccc([N+](=O)[O-])c4)cc3)sc2c1,34.8%
13,CC(=NCC1CCCO1)c1c(O)n(-c2ccccc2C)c(=O)[nH]c1=O (configuration not stated),-6.91%
14,N=c1c(C(=O)NCc2ccco2)cc2c(=O)n3ccccc3nc2n1CCc1ccccc1,-6.57%
15,CCCn1c(=N)c(C(=O)NCC2CCCO2)cc2c(=O)n3cccc(C)c3nc21 (configuration not stated),-1.86%
16,CCOCCCn1c(=N)c(C(=O)NCc2ccc3c(c2)OCO3)cc2c(=O)n3cccc(C)c3nc21,26.6%
17,CCNC(=O)c1cc2c(=O)n3cccc(C)c3nc2n(CCc2ccccc2)c1=N,-3.98%
18,COc1ccc(N2CCN(C(=O)CCCCCn3c(=O)[nH]c4ccsc4c3=O)CC2)cc1,0.96%
19,CS(=O)(=O)N1Cc2ccccc2CC1C(=O)Nc1ccccc1C(N)=O (configuration not stated),0.87%
20,CCc1ccc(N2Cc3ccccc3C2)cc1,14.3%
21,CN(C)CCNC(=O)/C=N/O,-1.95%
22,O=C(NC1CCCCCC1)c1ccccc1-c1ccccc1,36%
23,O=C(NC1CCCCC1)c1ccccc1-c1ccccc1,0.73%

row,SMILES,inhibition
1,COc1cc(/C=N/NC(=O)CCc2n[nH]c(=O)[nH]c2=O)cc(OC)c1OC,-3.85%
2,CCCCN1C(=O)CC(Sc2ncccc2C(=O)O)C1=O (configuration not stated),3.02%
3,Cc1cc(N2C(=O)C3CCCN3C2c2cccc(Cl)c2)no1 (configuration not stated),-8.92%
4,Cc1ccc(NC(=O)COc2ccccc2[N+](=O)[O-])nc1,0.84%
5,CN(C(=O)COc1ccccc1)c1nc(-c2ccc(F)cc2)cs1,-0.64%
6,N#CCCN(C(=O)CCl)c1cccc(Cl)c1,32.5%
7,Cc1ccc(C(=O)N(CC#N)CC#N)cc1C,0.74%
8,Cc1cccc(-c2noc(CCCOc3ccc(Cl)cc3Cl)n2)c1,-7.47%
9,Clc1ccc(C2=Nc3cc(Cl)ccc3OC2)cc1,-4.24%
10,Cc1ccc2c(c1)N=C(c1ccc(F)cc1)CO2,-1.59%
11,COCC(COCCCNC(=O)Nc1ccc(Br)cc1)OC (configuration not stated),2.27%
12,CCOC(=O)c1sc(C)c2c1NC1(CCCCC1)NC2=O,2.89%
13,O=C(NCc1cccnc1)c1ccccc1CCc1ccccc1,5.46%
14,COC(=O)CSc1nnc(-c2ccncc2)o1,-2.74%
15,CSc1nnc(-c2ccc([N+](=O)[O-])cc2)o1,34%
16,C=CCSc1nnc(-c2cccnc2)o1,-5.82%
17,Cc1ccc(CSc2nnc(-c3ccc(NS(=O)(=O)c4ccccc4)cc3)o2)cc1,11.7%
18,Cc1ccc(S(=O)(=O)Nc2ccc(-c3nnc(SCc4ccccc4Cl)o3)cc2)cc1,0.5%
19,CCOC(=O)CSc1ncc(-c2ccc([N+](=O)[O-])cc2)[nH]1,47.4%
20,N#CCSc1nnc(-c2sc3ccccc3c2Cl)o1,11.6%
21,NC(=O)CSc1nnc(-c2ccc([N+](=O)[O-])cc2)o1,-3.14%
